Reference: PubChem BioAssay (Tox21)
Results filed as inconclusive are left out. Active and inactive are the calls of the source. Unless noted, calls come from the whole dose curve; as a rule, active = well fitted curve in the direction sought with a large enough effect in the repeat runs; inconclusive = weak or mixed curves; inactive = no such curve, though single readings can be large; an effect the other way counts as inactive or inconclusive.

Experiments:
[1] = qHTS assay to identify small molecule antagonists of the thyroid receptor (TR) signaling pathway - cell viability counter screen (AID 743064); note: nearly all actives have a fitted effect of over 50% in size
In short: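 Plate GH3.TRE-Luc cells; incubate 4 h at 37 °C; add compound, then T3 to 1 nM final; incubate 23.5 h; add CellTiter-Fluor; incubate 30 min at 37 °C, 5% CO2; read fluorescence.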

[2] = qHTS assay to identify small molecule antagonists of the thyroid receptor (TR) signaling pathway (AID 743065); note: series mostly up to about 70 µM; nearly all actives have a fitted effect of over 55% in size
In short: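 Antagonism measured as loss of luciferase signal in GH3 cells stably carrying a TRE-luciferase reporter, co-treated with compound and T3 (1 nM final) for 23.5 h at 37 C. Viability was read in the same well by CellTiter-Fluor.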

[3] = system: thyroid hormone receptor (rat, GH3 cells); assay: qHTS assay to identify small molecule agonists of the thyroid receptor (TR) signaling pathway (AID 743066; calls by dose curve)
[4] = target: Estrogen receptor (Homo sapiens) (UniProt P03372); assay: qHTS assay to identify small molecule antagonists of the estrogen receptor alpha (ER-alpha) signaling pathway (AID 743069; active = well fitted curve in the direction sought with a large enough effect in the signal ratio in the repeat runs, not every such curve was filed as active; the % refers to the signal ratio)
Sequence of Estrogen receptor (Homo sapiens) (P03372 whole entry, looked up): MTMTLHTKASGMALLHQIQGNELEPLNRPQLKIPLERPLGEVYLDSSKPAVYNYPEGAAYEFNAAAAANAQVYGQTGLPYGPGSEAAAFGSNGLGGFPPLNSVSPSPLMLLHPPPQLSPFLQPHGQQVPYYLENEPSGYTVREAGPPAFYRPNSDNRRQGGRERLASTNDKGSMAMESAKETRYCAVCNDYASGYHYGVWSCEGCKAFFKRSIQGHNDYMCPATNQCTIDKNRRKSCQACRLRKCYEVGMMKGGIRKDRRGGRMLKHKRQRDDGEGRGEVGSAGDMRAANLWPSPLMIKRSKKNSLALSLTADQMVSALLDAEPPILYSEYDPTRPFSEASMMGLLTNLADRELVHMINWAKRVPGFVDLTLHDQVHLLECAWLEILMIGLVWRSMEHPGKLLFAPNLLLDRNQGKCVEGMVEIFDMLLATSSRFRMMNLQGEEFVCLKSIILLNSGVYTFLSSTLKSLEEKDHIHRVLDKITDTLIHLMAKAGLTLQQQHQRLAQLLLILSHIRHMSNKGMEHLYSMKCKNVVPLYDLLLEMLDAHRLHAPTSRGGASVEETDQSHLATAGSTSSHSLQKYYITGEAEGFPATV
In short: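 Antagonist mode: compounds in DMSO were co-added with 17beta-estradiol to ER-alpha-bla HEK293 cells (2% charcoal-stripped serum) and left 18 h at 37C. Reporter inhibition was measured as FRET fluorescence after 2 h LiveBLAzer substrate at room temperature.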

[5] = qHTS assay to identify small molecule antagonists of the estrogen receptor alpha (ER-alpha) signaling pathway - cell viability counter screen (AID 743074; calls by dose curve;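 note: HEK293 cells carrying ER-alpha-UAS-bla reporter stimulated with 17beta-estradiol; nearly all actives have a fitted effect of over 45% in size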)
[6] = target: Estrogen receptor (Homo sapiens) (UniProt P03372); assay: qHTS assay to identify small molecule agonists of the estrogen receptor alpha (ER-alpha) signaling pathway (AID 743075; calls by dose curve;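 note: HEK293 GripTite cells with ER-alpha and UAS-driven beta-lactamase reporter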)
[7] = target: Estrogen receptor (Homo sapiens) (UniProt P03372); assay: qHTS assay to identify small molecule agonists of the estrogen receptor alpha (ER-alpha) signaling pathway using the BG1 cell line (AID 743079); note: nearly all actives have a fitted effect of over 20% in size
[8] = qHTS assay to identify small molecule antagonists of the estrogen receptor alpha (ER-alpha) signaling pathway using the BG1 cell line (AID 743080; calls by dose curve;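 note: BG1 cells stimulated with 17beta-estradiol alongside compound; series mostly up to about 70 µM; nearly all actives have a fitted effect of over 25% in size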)
In short: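 Quantitative HTS on the Tox21 10K library: BG1 cells with endogenous ER-alpha and ERE-luciferase reporter, 17beta-estradiol stimulation, 21.5 h compound exposure, luminescence endpoint with parallel fluorescence cytotoxicity counter-read.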

[9] = qHTS assay to identify small molecule antagonists of the estrogen receptor alpha (ER-alpha) signaling pathway using the BG1 cell line - cell viability counter screen (AID 743081);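 note: compound given together with 17beta-estradiol as the ER stimulus; series mostly up to about 70 µM; nearly all actives have a fitted effect of over 45% in size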
Aromatase (Homo sapiens) = Aromatase (Homo sapiens) (UniProt P11511); assay: qHTS assay to identify aromatase inhibitors (AID 743083); note: series mostly up to about 70 µM; nearly all actives have a fitted effect of over 55% in size
Sequence of Aromatase (Homo sapiens) (P11511 whole entry, looked up): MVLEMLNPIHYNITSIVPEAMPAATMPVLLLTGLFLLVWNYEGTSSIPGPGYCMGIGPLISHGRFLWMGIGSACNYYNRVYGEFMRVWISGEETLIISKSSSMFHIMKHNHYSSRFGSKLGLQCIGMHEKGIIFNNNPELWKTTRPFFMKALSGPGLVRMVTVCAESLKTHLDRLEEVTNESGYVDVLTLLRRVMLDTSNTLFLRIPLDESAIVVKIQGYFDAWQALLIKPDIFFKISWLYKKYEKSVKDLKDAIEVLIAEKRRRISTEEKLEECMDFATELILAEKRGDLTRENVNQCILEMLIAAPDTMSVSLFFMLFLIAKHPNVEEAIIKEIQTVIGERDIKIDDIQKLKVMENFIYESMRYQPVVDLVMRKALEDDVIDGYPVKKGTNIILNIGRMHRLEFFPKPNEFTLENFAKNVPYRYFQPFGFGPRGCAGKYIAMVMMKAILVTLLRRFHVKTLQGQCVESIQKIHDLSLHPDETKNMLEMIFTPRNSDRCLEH

[10] = qHTS assay to identify aromatase inhibitors - cell viability counter screen (AID 743084);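 note: cells stimulated with testosterone during compound exposure; nearly all actives have a fitted effect of over 55% in size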
[11] = target: Aryl hydrocarbon receptor (Homo sapiens) (UniProt P35869); assay: qHTS assay to identify small molecule that activate the aryl hydrocarbon receptor (AhR) signaling pathway (AID 743085);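 note: HG2L7.5c1 human HepG2 liver cells with stably integrated DRE-driven firefly reporter; series mostly up to about 70 µM; nearly all actives have a fitted effect of over 15% in size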
Sequence of Aryl hydrocarbon receptor (Homo sapiens) (P35869 whole entry, looked up): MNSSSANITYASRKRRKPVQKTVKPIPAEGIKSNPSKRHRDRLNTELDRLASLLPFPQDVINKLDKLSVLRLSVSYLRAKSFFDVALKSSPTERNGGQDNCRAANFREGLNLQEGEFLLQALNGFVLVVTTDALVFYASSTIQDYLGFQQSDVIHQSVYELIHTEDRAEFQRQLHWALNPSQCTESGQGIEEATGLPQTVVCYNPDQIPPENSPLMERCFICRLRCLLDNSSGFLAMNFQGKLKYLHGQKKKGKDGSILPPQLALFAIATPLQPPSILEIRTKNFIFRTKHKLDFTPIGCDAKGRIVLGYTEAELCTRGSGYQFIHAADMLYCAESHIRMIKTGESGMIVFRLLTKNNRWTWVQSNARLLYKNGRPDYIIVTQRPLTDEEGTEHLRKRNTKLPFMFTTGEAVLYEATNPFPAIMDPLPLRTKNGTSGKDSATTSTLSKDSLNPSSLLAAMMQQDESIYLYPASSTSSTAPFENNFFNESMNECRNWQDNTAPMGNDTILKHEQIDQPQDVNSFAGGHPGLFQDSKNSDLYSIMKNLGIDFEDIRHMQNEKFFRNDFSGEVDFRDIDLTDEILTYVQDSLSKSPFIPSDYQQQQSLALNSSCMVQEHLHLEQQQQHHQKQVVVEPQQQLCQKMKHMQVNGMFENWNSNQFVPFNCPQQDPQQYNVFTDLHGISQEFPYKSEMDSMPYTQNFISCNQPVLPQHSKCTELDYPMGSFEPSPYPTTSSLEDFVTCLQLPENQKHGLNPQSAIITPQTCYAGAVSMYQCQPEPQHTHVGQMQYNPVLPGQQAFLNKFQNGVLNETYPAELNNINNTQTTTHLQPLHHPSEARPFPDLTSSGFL
In short: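 Steps: seed HepG2-AhR-luc cells; allow 5 h at 37C; pin-transfer test compound or vehicle; incubate 24 h at 37C; add viability dye (30 min, 37C) and read fluorescence; add luciferase substrate (30 min, RT) and read luminescence.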

[12] = qHTS assay to identify small molecule that activate the aryl hydrocarbon receptor (AhR) signaling pathway - cell viability counter screen (AID 743086);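 note: HepG2 liver cells carrying the AhR DRE luciferase reporter; series mostly up to about 70 µM; nearly all actives have a fitted effect of over 45% in size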
In short: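 Cytotoxicity counter screen: CellTiter-Fluor signal (30 min, 37 C) in 4000 HepG2 cells/well carrying the DRE-luciferase reporter, following 24 h compound exposure at 37 C.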

[13] = target: Peroxisome proliferator-activated receptor gamma (Homo sapiens) (UniProt P37231); assay: qHTS assay to identify small molecule agonists of the peroxisome proliferator-activated receptor gamma (PPARg) signaling pathway (AID 743094; active = well fitted activation curve with a large enough effect in the signal ratio in the repeat runs, not every such curve was filed as active; the % refers to the signal ratio)
Sequence of Peroxisome proliferator-activated receptor gamma (Homo sapiens) (P37231 whole entry, looked up): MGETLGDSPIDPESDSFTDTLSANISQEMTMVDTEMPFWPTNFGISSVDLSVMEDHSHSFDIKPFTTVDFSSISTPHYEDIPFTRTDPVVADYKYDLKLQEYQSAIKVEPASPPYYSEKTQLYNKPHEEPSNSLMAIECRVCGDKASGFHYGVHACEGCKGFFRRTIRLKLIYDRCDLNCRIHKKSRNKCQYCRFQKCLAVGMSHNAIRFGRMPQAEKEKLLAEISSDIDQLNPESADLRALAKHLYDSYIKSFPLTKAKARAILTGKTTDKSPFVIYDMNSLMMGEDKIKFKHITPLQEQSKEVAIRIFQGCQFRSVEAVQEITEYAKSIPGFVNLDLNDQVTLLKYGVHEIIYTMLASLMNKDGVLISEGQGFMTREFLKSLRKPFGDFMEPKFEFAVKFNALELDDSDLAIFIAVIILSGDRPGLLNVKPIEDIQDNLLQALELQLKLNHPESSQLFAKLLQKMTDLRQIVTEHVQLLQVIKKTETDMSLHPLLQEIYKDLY
In short: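 Agonist activity was taken from a beta-lactamase reporter (FRET substrate, 1 h at room temperature) in HEK293H cells carrying a PPARg UAS-bla construct. Compounds in DMSO were incubated 17 h at 37C after a 5 h cell pre-incubation.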

[14] = target: Peroxisome proliferator-activated receptor gamma (Homo sapiens) (UniProt P37231); assay: qHTS assay to identify small molecule antagonists of the peroxisome proliferator-activated receptor gamma (PPARg) signaling pathway (AID 743191; calls by dose curve; note: series mostly up to about 63 µM; nearly all actives have a fitted effect of over 30% in size)
In short: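 Beta-lactamase reporter under UAS control in HEK293H PPARg-bla cells; compound treatment 17 h at 37C. Read-out: fluorescence intensity after 1 h room-temperature incubation with LiveBLAzer B/G FRET substrate.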

[15] = qHTS assay for small molecule agonists of the antioxidant response element (ARE) signaling pathway (AID 743202; active = well fitted activation curve with a large enough effect in the signal ratio in the repeat runs, not every such curve was filed as active; the % refers to the signal ratio)
In short: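 After 16 hours of compound treatment at 37 C, HepG2 cells with a stably integrated ARE-driven beta-lactamase reporter were loaded 2 hours at room temperature with LiveBLAzer B/G FRET substrate and fluorescence intensity measured.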

[16] = qHTS assay for small molecule agonists of the antioxidant response element (ARE) signaling pathway - cell viability counter screen (AID 743203; calls by dose curve; note: nearly all actives have a fitted effect of over 55% in size)
In short: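 Viability counter screen: CellTiter-Glo luminescence, read after 30 min at room temperature, in ARE-bla HepG2 wells. Compound exposure lasted 16 h at 37C/5% CO2, following a 5 h pre-incubation of the cells after plating.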

[17] = qHTS assay for small molecule activators of the heat shock response signaling pathway - cell viability counter screen (AID 743209); note: nearly all actives have a fitted effect of over 50% in size
In short: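 Cytotoxicity counter screen run in the same wells as the heat-shock bla reporter assay: HeLa HSE-bla cells, 5 h compound exposure at 37 C, viability read by CellTiter-Glo luminescence.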

[18] = qHTS assay for small molecule activators of the heat shock response signaling pathway (AID 743210; active = well fitted activation curve with a large enough effect in the signal ratio in the repeat runs, with a control signal flat, not every such curve was filed as active; the % refers to the signal ratio; note: series mostly up to about 63 µM)
In short: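 Compound exposure lasted 5 h at 37 C in HeLa cells carrying a heat-shock-element-driven beta-lactamase reporter. Read-out: fluorescence intensity after 2.5 h room-temperature loading with LiveBLAzer B/G FRET substrate.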

[19] = qHTS assay to identify small molecule antagonists of the peroxisome proliferator-activated receptor gamma (PPARg) signaling pathway - cell viability counter screen (AID 743194); note: nearly all actives have a fitted effect of over 55% in size
In short: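 Viability was measured as CellTiter-Glo luminescence in GeneBLAzer PPARg UAS-bla HEK293H cells. These cells had been exposed 17 h at 37 C to compounds together with rosiglitazone at 50 nM final, with the beta-lactamase readout taken in the same wells.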

Measured: Potency

NC(N)=NS(=O)(=O)c1ccc(N)cc1
not listed: [19]
inactive: all other assays above

COCc1ccc(COC)cc1
inactive: all assays above

CCC(C(=O)NC(N)=O)c1ccccc1 (stereo not drawn)
not listed: [15] | [16] | [19]
inactive: all other assays above

CO[Si](CCCNCCC[Si](OC)(OC)OC)(OC)OC
not listed: [14] | [19]
inactive: all other assays above

CC(C)c1cccc(O)c1
not listed: [14] | [15]
inactive: all other assays above

COC(=O)c1ccc(C(=O)OC)c(C(=O)OC)c1
inactive: all assays above

CCN(CC)C(=O)c1ccc(O)c(OC)c1
inactive: all assays above

O=C1C(CCS(=O)c2ccccc2)C(=O)N(c2ccccc2)N1c1ccccc1 (stereo not drawn)
not listed: [14]
inactive: all other assays above

NCCNC(=O)c1ccc(Cl)cn1
inactive: all assays above

CCCCc1ccc2cccc(S(=O)(=O)O)c2c1
inactive: all assays above

COC(=O)CCCCCCCCC(=O)OC
inactive: all assays above

COCCOC(=O)CC#N
not listed: [14]
inactive: all other assays above

CCCCCOC(=O)Nc1nc(=O)n([C@@H]2O[C@H](C)[C@@H](O)[C@H]2O)cc1F
not listed: [19]
inactive: all other assays above

CN(C)C(=O)Nc1ccccc1
not listed: [14]
inactive: all other assays above

CC(C)(C)OC(=O)N1C[C@@H](F)C[C@H]1C(=O)O
inactive: all assays above
